PI5P4K alpha inh = inhibitors of human PI5P4K alpha | max response, % | P48426 | 330,000 tested, 1.2% active | PI5P4Kalpha enzyme, ADP-Glo luminescence, 60 min; hits give low values; active = max response of -50% or lower; inconclusive = between -30% and -50%; inactive = -30% or higher; also: value at the top dose of about 77 µM
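Single end-point luminescence (ADP-Glo) quantified ADP from PI5P4Kalpha turnover; ATP 5 microM final, 1 h at RT, 0.1% CHAPS and 0.28 mM EGTA in HEPES pH 7.4.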
JMJD2A Tudor inh = inhibitors of human JMJD2A Tudor domain. O75164. 390,000 tested, 4.4% active. AlphaScreen JMJD2A-Tudor / H3K4me3 peptide binding. Potency, µM (highest dose often 114 µM), most hits filed as inhibitors; also: nearly all actives have a fitted effect of over 50% in size
BAZ2B inh = blocks human BAZ2B | Q9UIF8 | AlphaScreen BAZ2B-H3K14Ac peptide displacement | Potency, µM (highest dose often 114 µM), most hits filed as inhibitors | AID 504333 | 360,000 tested, 4.4% active; also: nearly all actives have a fitted effect of over 60% in size
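Multi-concentration screen (max 110 uM) measuring displacement of acetylated histone H3 peptide from BAZ2B by AlphaScreen, using 50 nM protein, 50 nM peptide and 10 ug/mL streptavidin donor plus Ni-chelate acceptor beads.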
L3MBTL1 block = inhibitors of human L3MBTL1 | Potency, µM (doses to about 57.1 µM), actives largely listed as inhibitors | 230,000 tested, 0.66% active | Q9Y468 | AlphaScreen L3MBTL1–H3K9me1 peptide binding; also: nearly all actives have a fitted effect of over 60% in size
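L3MBTL1 50 nM + b-AHA-H3(1-15)K9me1 75 nM, 30 min RT; compound added, 30 min RT; streptavidin donor/Ni-chelate acceptor beads 10 ug/mL each final, 30 min RT dark; AlphaScreen read.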
HP1b binding inh = inhibitors of HP1-beta chromodomain binding to methylated histone tails; 390,000 tested, 0.56% active; AlphaScreen HP1-beta / biotin-H3K9me3 peptide binding; Potency, µM (doses to about 114 µM), most hits filed as inhibitors; also: nearly all actives have a fitted effect of over 70% in size
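AlphaScreen: HP1-beta (50 nM) preformed 30 min with biotin-H3(1-18)K9me3 peptide (50 nM) in PBS pH 7.4, 0.01% Tween-20. Compound added for 30 min at RT, then streptavidin donor/nickel chelate acceptor beads (10 ug/mL) for 30 min.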
G9a inh = blocks human histone lysine methyltransferase G9a. Q96KQ7. Potency, µM (doses to about 102 µM), most hits filed as inhibitors. 350,000 tested, 8.8% active. G9a H3K9 monomethylation, AlphaScreen, 2 h; also: nearly all actives have a fitted effect of over 75% in size
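AlphaScreen detection with an anti-monomethyl H3K9 antibody quantified product after a 2 h room-temperature reaction containing 500 nM biotinylated H3K9 peptide, 20 µM SAM and 20 nM enzyme, which had been preincubated 15 min with compound.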
Numbers stand for hits; 0 = inactive; ? = inconclusive; - = not tested or not shown; [ ] = another dose, or the depositor's remark. The list is not random: actives were taken first. Their share in the collection is about 11%. Unless noted, calls follow the shape of the dose curve; as a rule, active = well fitted inhibition curve with a large enough effect; inconclusive = small, poorly fitted or top-dose-only effect; inactive = no such curve, though single readings can be large or run the other way.

SMILES	PI5P4K alpha inh	JMJD2A Tudor inh	BAZ2B inh	L3MBTL1 block	HP1b binding inh	G9a inh
CCOC(=O)c1ccc(NC(=O)CSc2nnc(-c3ccncc3)n2-c2ccccc2)cc1	-	0	0	-	0	0
CN(C)S(=O)(=O)c1ccc(N2CCCC2)c(C(=O)Nc2ccc(F)cc2F)c1	0	0	0	0	0	11.2µM
Nc1scc2c(C(=O)N/N=C/c3ccc(Cl)cc3)nn(-c3ccccc3)c(=O)c12	-	45µM	?	0	0	?
CCc1c(C)nc2nncn2c1NCc1ccccc1	-	0	0	-	0	0
CCOc1ccc(C2=Nn3c(nnc3-c3ccco3)SC2)cc1	-	0	0	0	0	0
COc1ccc(-c2cn3c(C)c(C(=O)Nc4cc(NC(C)=O)ccc4OC)sc3n2)cc1	-	0	0	0	0	14.1µM
O=[N+]([O-])c1ccc(O)c(/C=N/Nc2ccc(Cl)nn2)c1	0	7.94µM	3.98µM	?	0	-
O=C(NNc1ccccn1)C(=O)NNS(=O)(=O)c1ccc(F)cc1	0	0	39.8µM	0	0	0
Oc1c(C(c2ccc(Cl)cc2)N2CCCC2)cc(Cl)c2cccnc12 (centres undefined)	?	28µM	32µM	?	0	25µM
O=C(CSc1ncccn1)NCC1CCCO1 (centres undefined)	0	0	-	-	0	-
COc1ccc(C(=O)Nc2ccc3nc4c(c(Nc5ccc(OC)c(OC)c5)c3c2)CCCC4)c(OC)c1	-	?	?	-	0	0
CC1(C)CC2CC(C)(CN2Cc2c(O)ccc3ccccc23)C1 (centres undefined)	0	0	0	0	0	10µM
O=C(Oc1ccccc1)N1CCC[C@@]2(CCN(c3ccccc3)C2)C1	-	-	-	-	-	0[12.7 µM]
O=C(CCS(=O)(=O)c1ccccc1)Nc1ccc(N2CCOCC2)cc1	0	0	0	0	0	56µM
CC(C)NC(=O)COC(=O)CNC(=O)C1CCCCC1	-	0	-	-	0	-
CSc1nnc(-c2cccn(Cc3cccc(Cl)c3)c2=O)o1	0	0	0	0	0	0
O=C(Nc1ccc2c(c1)OCO2)c1c[nH]c(=O)n(-c2ccc(F)cc2)c1=O	0	?	35µM	-	0	56µM
CCc1cccc(NC(=O)c2oc3ccc4c(c3c2C)C(=O)CC(C)(C)O4)c1	-	0	0	-	0	0
CCN1CCN(Cc2ccc(NC(=O)c3ccc(C)c(/C=C/c4cnc(Nc5cc(N6CCNCC6)nc(C)n5)cn4)c3)cc2C(F)(F)F)CC1	-74	79µM	?	0	?	28µM
CCc1n[nH]c(=S)n1/N=C/c1ccc(NC(C)=O)cc1	0	5µM	?	0	0	8.9µM
COc1cc(C(=S)N2CCOCC2)cc(OC)c1OS(=O)(=O)c1ccc(C)cc1	0	0	?	0	0	28.2µM
CC(C)=N/N=c1\scc(C)n1Cc1ccco1	0	0	0	0	0	0
CCN(c1ccc(NC(=O)COC(=O)c2cccs2)cc1)C(C)C	0	45µM	?	-	?	11µM
O=C(NCCC(=O)N1CCN(S(=O)(=O)c2ccc(F)cc2)CC1)Nc1ccccc1	0	0	0	0	0	0[12.7 µM]
Cc1nn(C)c2c1c(C(F)(F)F)cc(=O)n2C(C)C(=O)NCCC(C)C (centres undefined)	-	0	0	-	0	0
SMILES	PI5P4K alpha inh	JMJD2A Tudor inh	BAZ2B inh	L3MBTL1 block	HP1b binding inh	G9a inh
CCOC(=O)C1CCN(C(=O)CCc2nnc3ccc(N4CCC(C)CC4)nn23)CC1	0	?	0	-	?	0
CC(C)(C)c1ccc(CN(Cc2ccco2)c2cnc(S(C)(=O)=O)nc2C(=O)Nc2ccc(F)cc2)cc1	-	0	?	-	0	0
COc1ccc(NC(=S)NC(NC(=O)CCl)C(Cl)(Cl)Cl)c([N+](=O)[O-])c1 (centres undefined)	-55	?	?	0	?	25µM
CCOC(=O)c1cnc(NCc2ccc(OC)cc2OC)c2ccccc12	-	0	0	-	0	0
O=C(CSCc1cccc(Br)c1)N=Nc1c(O)[nH]c2ccccc12	0	0	50.1µM	0	0	0[0.0925 µM]
COc1ccc(-c2nc3cnc(N4CCNCC4)nc3n(Cc3cccs3)c2=O)cc1	-	-	-	-	-	0[0.501 µM]
Cn1nc([N+](=O)[O-])nc1S(C)(=O)=O	0	0	?	0	0	56µM
CCOc1ccc(/C=C/c2nc(C#N)c(NCc3ccc(OC)cc3)o2)cc1	-	0	0	-	0	0
COc1ccc(NC(=O)Cc2csc(NC(=O)Nc3ccccc3OC)n2)cc1	0	-	-	-	-	-
C#CCOCCOCCOCCNc1nc(N2CCN(C(=O)[C@H](CCCN=C(N)N)n3cc(C(N)[C@@H](C)CC)nn3)CC2)nc(N2CCN(C(=O)[C@H](CCC(=O)O)n3cc([C@@H](N)CCCCN)nn3)CC2)n1 (some centres undefined)	0	89µM	-	0	0	-
COc1ccc(CNC(=O)c2ccc(-c3ccccc3)cc2)cc1OC	0	0	0	0	0	0
CC1CCN(C(C(=O)NC2CCCCC2)c2cc3c(cc2[N+](=O)[O-])OCO3)CC1 (centres undefined)	0	0	?	0	0	?
O=C1C2C(C(=O)N1/N=C/c1cc([N+](=O)[O-])ccc1O)C1C=CC2C12CC2 (centres undefined)	-	0	0	0	0	0
O=C1CCCCC/C1=N/Nc1ccc(OCc2ccccc2)cc1	0	?	?	0	0	32µM
COc1cccc(CNCc2ccccc2Br)c1OC	0	1.58µM	?	0[2.29 µM]	?	0[0.501 µM]
CC1=C/C(=N\OS(=O)(=O)c2ccccc2)C(C)=CC1=O	0	?	35.5µM	-	0	20µM
O=C(NC(=S)Nc1cccc2ncccc12)c1ccco1	0	0	0	0	0	45µM
